Where “and” joins values, the source holds several entries; their conditions need not be identical. Equal values may be shown once. About 83,000 compounds went through this panel and 20% of them were active in at least one assay; those are over-represented in the sample as a whole.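 Step 1: grow cells in 96-well plates. Step 2: add test compound at a single concentration. Step 3: incubate 48 h. Step 4: record percent growth.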 Calls of active or inactive are those of the source. Rule for the calls: active = growth percent below 10; inactive = the rest.
Assays:
Assay in all cases: NCI-60 one-dose screen, 48 h (100 = growth as untreated, 0 = no growth, -100 = all killed)
Conditions in all cases: 10 µM unless noted
MCF7 breast = system: MCF7 breast
BT-549 breast = system: BT-549 breast
MDA-MB-435 melanoma = system: MDA-MB-435 melanoma
SW-620 colon = system: SW-620 colon
HCT-116 colon = system: HCT-116 colon
HCC-2998 colon = system: HCC-2998 colon
KM12 colon = system: KM12 colon

SMILES: O=C1NC(=S)NC1C(Cc1ccccc1)c1ccco1 (stereo not given)
- growth (MCF7 breast): 19% [100 µM] (inactive) and 3.76% [100 µM] (active)

SMILES: COc1ccc(CC2c3cc(OC)c(OC)c(OC)c3CC[N+]2(C)C)cc1Oc1ccc(CC2c3cc4c(c(OC)c3CCN2C)OCO4)cc1 (stereo not given)
- growth (MCF7 breast): 69.2% [100 µM] (inactive) and 5.51% [100 µM] (active)

SMILES: O=C1C=C(Nc2ccc(S(=O)(=O)Nc3nccs3)cc2)c2ccccc2C1=O
- growth (MCF7 breast): -89% [100 µM] (active) and -74.5% [100 µM] (active)

SMILES: COc1ccc2c3c(c(=O)n(C)c2c1OC)C=CC(C)(C)O3
- growth (MCF7 breast): 4.77% [100 µM] (active) and 0.153% [100 µM] (active)

SMILES: NC(=O)c1cc(I)ccc1NC(=O)COc1ccc(Cl)cc1Cl
- growth (BT-549 breast): 77.6% (inactive)
- growth (MDA-MB-435 melanoma): 14.9% (inactive)
- growth (SW-620 colon): 79.6% (inactive)
- growth (MCF7 breast): 72.2% (inactive)
- growth (HCT-116 colon): 90.7% (inactive)
- growth (HCC-2998 colon): 95.3% (inactive)
- growth (KM12 colon): 67.8% (inactive)

SMILES: N#CC12COC3(CCCCC3C1(C#N)C#N)OC2=N (stereo not given)
- growth (MCF7 breast): -25.8% [100 µM] (active)

SMILES: COC(=O)C1C2CC3c4[nH]c5cc(OC)ccc5c4CCN3CC2CC(OC2CCCCO2)C1OC (stereo not given)
- growth (BT-549 breast): 97.2% (inactive)
- growth (MDA-MB-435 melanoma): 101% (inactive)
- growth (SW-620 colon): 100% (inactive)
- growth (MCF7 breast): 95.8% (inactive)
- growth (HCT-116 colon): 103% (inactive)
- growth (KM12 colon): 105% (inactive)

SMILES: CC#CC#C/C=C1\C=CC2(OC=CC2OC(C)=O)O1 (stereo not given)
- growth (MCF7 breast): -91.4% [100 µM] (active) and -48.8% [100 µM] (active)

SMILES: Nc1cc2c3c(cccc3c1)C(=O)N(c1ccc(OCCN3CCCCC3)cc1)C2=O
- growth (MCF7 breast): -95.1% [100 µM] (active) and -100% [100 µM] (active)

— PubChem BioAssay (NCI)
